Growth data for nine compounds are collected here from PubChem BioAssay (NCI).

About 83,000 compounds went through this panel and 20% of them were active in at least one assay; those are over-represented in the sample as a whole.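 Note: values are percent growth. 100 is the growth of untreated cells, values between 100 and 0 indicate rising inhibition; between -100 and 0 indicates cell death.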 Calls of active or inactive are those of the source. How the source made its calls: active means growth percent below 10; inactive means the rest.

For the assay, the system named is SNB-19 CNS. The assay is described as follows: NCI-60 one-dose screen, 48 h (100 = growth as untreated, 0 = no growth, -100 = all killed). The note with it: 10 µM unless noted.
As for `Cn1ccnc1C(=O)/C=C/c1ccc(CC(=O)Nc2ccccc2)cc1`, the growth is 10.3% (inactive).
The figure for `Cc1ccc2oc(=O)cc(C3c4ccc([nH]4)C(c4cc(=O)oc5ccc(C)cc45)c4ccc([nH]4)C(c4cc(=O)oc5ccc(C)cc45)c4ccc([nH]4)C(c4cc(=O)oc5ccc(C)cc45)c4ccc3[nH]4)c2c1` (centres undefined) is -29.6% (active).
To `CC(C)(C)CC(C)(C)c1ccc(OCCOCC[N+](C)(C)Cc2ccccc2)cc1` belongs -89% (active); to `CN1CCN(CCCOc2cccc3nc(Nc4cc(Cl)cc(Cl)c4)ccc23)CC1`, 7.72% (active); to `CC(C)C[C@@H](NC(=O)[C@@H](Cc1ccccc1)NC(=O)c1cnccn1)B1Oc2ccc(C[C@H](NC(=O)[C@H](Cc3ccc4c(c3)OB([C@@H](CC(C)C)NC(=O)[C@@H](Cc3ccccc3)NC(=O)c3cnccn3)O4)NC(=O)[C@@H](N)CC3CCC4OB([C@@H](CC(C)C)NC(=O)[C@@H](CC5CCCCC5)NC(=O)C5CNCCN5)OC4C3)C(=O)NCCCC[C@@H]3NC(=O)[C@@H](Cc4ccccc4)NC(=O)[C@H](CC(=O)O)NC(=O)CNC(=O)[C@H](CCCNC(=N)N)NC3=O)cc2O1` (some centres undefined), -24.7% (active).
The figure for `CCN(CC)c1ccc(/C=N\NC(=O)/C=C/C=C/c2ccc3c(c2)OCO3)c(O)c1` is 61% (inactive).
For the compound `O=S(=O)(Nc1ccc(NS(=O)(=O)c2ccccc2)c(Cl)c1)c1ccccc1`, the growth is 112% (inactive).
`COc1ccc(/C=C/c2nc3ccccc3nc2/C=C/c2ccc(OC)cc2)cc1`: the growth was 108% (inactive).
On to `COc1ccc(/C=C/C(=O)c2cc(O)ccc2O)cc1`, for which the growth was 96.6% (inactive).
